“And” between values parts separate entries of the source, which are not always exact repeats. Equal entries are not always repeated. Results filed as inconclusive are left out. Unmarked numbers belong to inactive results. The source made the active and inactive calls. The call rests on the fitted dose curve.
Assay: qHTS assay to identify small molecule agonists of the AP-1 signaling pathway - cell viability counter screen (AID 1159525); further: nearly all actives have a fitted effect of over 55% in size
Conditions: ME-180 (cervical carcinoma) AP-1-bla cells viability, ATP luminescence, 5 h; series mostly up to 76.8 µM; viability change, negative = cytotoxic: at the top concentration
Description: National Center for Advancing Translational Sciences [NCATS]
NIH Chemical Genomics Center [NCGC]
U.S. Environmental Protection Agency [EPA]
National Institutes of Environmental Health Sciences [NIEHS]
National Toxicology Program [NTP]
U.S. Food and Drug Administration [FDA]
Activator protein-1 (AP-1), a transcription factor, plays an important role in tumor genesis by regulating genes involved in cell proliferation, differentiation, apoptosis, and angiogenesis. AP-1 activity is induced by a complex network of signaling pathways that involves extracellular signals, such as growth factors. The AP-1 protein complex formed from c-Fos and c-Jun binding to the AP-1 response element results in transcriptional activation of genes containing such elements within their promoter.
Low molecular weight molecules have been discovered and developed to modulate various components of these signaling pathways, for example, MAP kinase inhibitors. However, many points of pathway modulation remain untested due to the lack of chemical probes making this signaling locus of general interest.
Using a beta-lactamase reporter-gene under control of the AP-1 response element, a cell-based assay [CellSensor(TM) AP-1-bla ME-180 developed by Invitrogen Corp.] was used to measure EGF-induced signaling. The Tox21 10K library compounds were measured for their ability to positively modulate the action of EC50 EGF on reporter gene activity. Compounds were screened in a 15-pt titration series in 1536-well format. The cytotoxicity of the Tox21 compound library against this cell line was tested in parallel by measuring the intra cellular ATP content in the same wells.
Tox21 Assay Protocol Summary:
2500 cells/5uL in Opti-MEM medium containing 0.5% dialyzed FBS, 0.1 mM NEAA, 1 mM sodium pyruvate and 10 mM HEPES was dispensed into 1536-well black wall/clear bottom plates using a Multidrop dispenser and cells were cultured at 37 degrees Celsius overnight. Next day 23 nL of compounds dissolved in DMSO, positive controls or DMSO were delivered to each well using a pin tool. The plates were incubated at 37 degrees Celsius for 5 hours. 1 uL of LiveBLAzerTM B/G FRET substrate (Solution A+B+C+D) was added to each well using a Flying Reagent Dispenser. After incubated at room temperature for 2.5 hours the plates were measured on an EnVision plate reader at Excitation 405nm, Emission1=460nm and Emission 2=530nm. The %Activity was determined from the ratio of 460nm/530nm.
After the plates were read for Beta-Lactamase assay on Envision; 3 ul Cell Titer Glo (Promega) was added to measure the cytotoxicity and the plates were then incubated at RT in dark for 30 min. The luminescence was read on ViewLux (Perkin Elmer, Shelton, CT) using 6 sec exposure. ViewLux data was expressed as relative luminescence units.
For primary data analysis, raw plate reads for each titration point were first normalized relative to […] EGF control (100%) and DMSO only wells (basal, 0%).
For primary data analysis for viability assay, raw plate reads for each titration point were first normalized Tetra n-octyl ammonium bromide control (-100%) and DMSO (control, 100%).
Potency means the concentration at half of the fitted maximal effect.

Row | Compound | viability change, negative = cytotoxic | Potency
1 | CC(C)=CCN1CC[C@@]2(C)c3cc(O)ccc3C[C@@H]1[C@@H]2C | 2.92% | –
2 | CCCCCON=O | -28.1% | –
3 | CCC1(CC)C(=O)N=C(O)NC1=O | 3.65% | –
4 | CCCCC(CC)COC(=O)OOC(C)(C)C (stereo not given) | -7.49% | –
5 | c1ccc2nc(N3CCNCC3)ccc2c1 | 3.45% [at 35.3 µM] | –
6 | COP(=O)(OC)O/C(=C\Cl)c1cc(Cl)c(Cl)cc1Cl | -5.59% | –
7 | COC(=O)N(OC)c1ccccc1COc1ccn(-c2ccc(Cl)cc2)n1 | -10.2% | –
8 | ClCBr | 0.659% | –
9 | Oc1ccc(Cl)c(Cl)c1 | 7.9% | –
10 | CC1(C)C(C=C(Cl)Cl)C1C(=O)OC(C#N)c1ccc(F)c(Oc2ccccc2)c1 (stereo not given) | -10.8% | –
11 | CC1=C2C[C@H]3[C@@H](CC=C4C[C@@H](O)CC[C@@]43C)[C@@H]2CC[C@]12O[C@@H]1C[C@H](C)CN[C@H]1[C@H]2C | 0.281% [at 35.3 µM] | –
12 | CN1[C@@H]2CC[C@H]1CC(O)C2 (stereo not given in full) | -0.221% | –
13 | O=S1OCC2C(CO1)C1(Cl)C(Cl)=C(Cl)C2(Cl)C1(Cl)Cl (stereo not given) | – | 38.9 µM (active) and 48.9 µM (active)
14 | CC[C@H](C)[C@H]1O[C@]2(C=C[C@@H]1C)C[C@@H]1C[C@@H](C/C=C(\C)[C@@H](O[C@H]3C[C@H](OC)[C@@H](O[C@H]4C[C@H](OC)[C@@H](NC)[C@H](C)O4)[C@H](C)O3)[C@@H](C)/C=C/C=C3\CO[C@@H]4[C@H](O)C(C)=C[C@@H](C(=O)O1)[C@]34O)O2 | – | 13.8 µM (active)
15 | N#CSCc1ccccc1 | -4.65% | –
16 | CO/N=C(/C1=NOCCO1)c1ccccc1Oc1ncnc(Oc2ccccc2Cl)c1F | -15.3% | –
17 | Clc1cc(Cl)c(-c2cc(Cl)c(Cl)cc2Cl)cc1Cl | 5.8% [at 35.3 µM] | –
18 | CCC(OC(C)=O)C(CC(C)NC)(c1ccccc1)c1ccccc1 (stereo not given) | -13.7% | –
19 | CO/N=C(\C(=O)OC)c1ccccc1CO/N=C(\C)c1cccc(C(F)(F)F)c1 | -12.4% | –
20 | O=[N+]([O-])[O-].[Tl+] | -5.8% | –

Row | Compound | viability change, negative = cytotoxic | Potency
21 | CCN(CC)C(=S)S | – | 38.7 µM (active)
22 | ClC(Cl)C(Cl)(Cl)Cl | -0.559% | –
23 | O=C(O)[C@H](O)[C@@H](O)C(=O)O | 11.4% | –
24 | CCOP(=S)(OCC)SC(CCl)N1C(=O)c2ccccc2C1=O (stereo not given) | -8.43% | –
25 | CC(C)N(C(=O)SC/C(Cl)=C/Cl)C(C)C | -8.29% | –
26 | Cc1cccc(Cc2cnc[nH]2)c1C | -5.23% [at 35.3 µM] | –
27 | Cc1ccn2nc(S(=O)(=O)Nc3c(F)cccc3F)nc2n1 | 2.66% | –
28 | Oc1ccc2[nH]cc(CCCCN3CC=C(c4ccccc4)CC3)c2c1 | 1.28% [at 35.3 µM] | –
29 | COc1nc(C)nc(NC(=O)NS(=O)(=O)c2ccccc2Cl)n1 | -3.38% | –
30 | [F][Sn]([c]1ccccc1)([c]1ccccc1)[c]1ccccc1 | – | 7.76 µM (active)
31 | COc1c2c(cc3c1OCO3)CCN(C)C2 | 5.88% [at 35.3 µM] | –
32 | COP(=S)(OC)Oc1nc(Cl)c(Cl)cc1Cl | 1.01% | –
33 | c1ccc2c(c1)cc1ccc3cccc4ccc2c1c34 | 1.67% | –
34 | CCCCn1cc[n+](C)c1.[Cl][Fe-]([Cl])([Cl])[Cl] | -10.1% | –
35 | Cc1ccc([N+](=O)[O-])[c]2c1[O][Hg]2 | – | 6.01 µM (active)
36 | O=[N+]([O-])c1ccc(CCl)cc1 | -26% | –
37 | C[C@]12Cc3cn[nH]c3C[C@@H]1CC[C@@H]1[C@@H]2CC[C@@]2(C)[C@H]1CC[C@]2(C)O | – | 23.9 µM (active)
38 | CC(Cc1ccccc1)N(C)Cc1ccco1 (stereo not given) | -3.5% [at 35.3 µM] | –
39 | CCOC(=O)Cc1ccccc1 | 6.05% | –
40 | S=C=Nc1ccccc1 | 12.1% | –

From PubChem BioAssay (Tox21)
